Consider 42 compounds from PubChem BioAssay AID624256 (NMMLSC, 2012).

SMILES strings stand for the structures. In all, about 360,000 compounds went through this assay and about 3,700 (1%) were called active. About 2% were inconclusive and are not listed.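 The calls were made as follows: active = normalized GFP-positive differentiation at or above the plate's own cutoff, the solvent-only control mean plus 3 SD; inconclusive = no clear call, values can overlap the other calls; inactive = the rest.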 Only a selection was taken, and actives are over-represented in it overall.

The assay in a line: HoxA9-arrested leukemia cell differentiation promoters – flow cytometry, MLPCN library, primary screen (AID 624256).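 As to GFP+ MAC1+ double positive: cells exposed to compound for four days before flow analysis.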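 As to normalized GFP-positive differentiation: cells exposed to compound for four days before flow analysis; 0% = DMSO wells and 100% = fulvestrant positive control at 5 µM.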 The conditions noted are these: ER-HoxA9 myeloid progenitors, lysozyme-GFP differentiation, at 10 µM; GFP+ MAC1+ double positive: measured here: differentiation confirmed by MAC1 staining, stronger effect = higher value; normalized GFP-positive differentiation: stronger effect = higher value.
Turning to `COC(=O)[C@]12CCCCC=C1N(Cc1ccc(Cl)cc1Cl)C(=O)[C@H](CC(=O)NCc1cccc3ccccc13)C2`, the GFP+ MAC1+ double positive was determined as 1.1% and the outcome was inactive.

As for `COC(=O)COc1ccc2c(c1C)O/C(=C\c1ccco1)C2=O`, the GFP+ MAC1+ double positive is 0.6% and the compound was classed as inactive.

`CSc1ncccc1C(=O)NC1CCCCCC1`: the GFP+ MAC1+ double positive stood at 4.7% and the normalized GFP-positive differentiation was 171% (active).

On to `Cc1cc(C)cc(OCC(=O)NNC(=O)c2cc3ccccc3oc2=O)c1`, for which the GFP+ MAC1+ double positive was determined as 0.7% and the compound was called inactive.

For the compound `O=C1c2ccccc2-c2ncnc3c(N4CCOCC4)cc(N4CCOCC4)c1c23`, the GFP+ MAC1+ double positive is 4.8% and the normalized GFP-positive differentiation is 41.7% (active).

Regarding `COc1cc(-c2noc(C3CCCN(S(=O)(=O)c4cccc(Cl)c4)C3)n2)cc(OC)c1OC` (centres undefined), the GFP+ MAC1+ double positive was 16.1% and the normalized GFP-positive differentiation is 28.5% (active).

On to `O=C(NC1C2CC3CC(C2)CC1C3)c1ccc(N2CCNCC2)c([N+](=O)[O-])c1` (centres undefined), for which the GFP+ MAC1+ double positive is 0.8% and the normalized GFP-positive differentiation is 16.7% (active).

Consider `CCC(C(=O)Nc1c(C)cccc1C)n1c(-c2cc(C)cs2)nc2ccccc21` (centres undefined), for which the GFP+ MAC1+ double positive is 3.7% and the outcome was inactive.

Consider `NNC(=O)c1ccc(COCC(F)(F)C(F)F)cc1`, for which the GFP+ MAC1+ double positive was determined as 0.4% and the call was inactive.

Regarding `COc1ccc(CCN=C2SCC(=O)N2Cc2ccccc2)cc1OC`, the GFP+ MAC1+ double positive is 0.1% and the compound was called inactive.

In the case of `Cc1cnc(C(=O)N2CCCC(N3CCN(c4ccccc4F)CC3)C2)cn1` (centres undefined), the GFP+ MAC1+ double positive was 6.8% and the result was inactive.

Regarding `Cc1ccc(C2CC(c3cccc(NS(C)(=O)=O)c3)=NN2S(C)(=O)=O)cc1` (centres undefined), the GFP+ MAC1+ double positive was found to be 0.5% and the compound was classed as inactive.

Consider `CCCCc1nc2ccc(F)cc2cc1C`, for which the GFP+ MAC1+ double positive amounted to 0.5% and the outcome was inactive.

For `Cc1scc(C(=O)NNC(=S)NCc2ccccc2)c1C`, the GFP+ MAC1+ double positive is 0.2% and the result was inactive.

Turning to `COc1ccc(CNC(=O)[C@H](Cc2c[nH]c3ccccc23)NC(C)=O)cc1OC`, the GFP+ MAC1+ double positive worked out at 0.3% and the compound was called inactive.

For `CCOc1ccc2[nH]c(=S)sc2c1`, the GFP+ MAC1+ double positive turned out to be 0% and the compound was called inactive.

Consider `Cc1ccc(Cc2c(-c3ccco3)nc3ccc(Cl)cn23)cc1`, for which the GFP+ MAC1+ double positive was determined as 0.7% and the outcome was inactive.

For `CCC(C(=O)OC)n1cnc2scc(-c3ccc(C)cc3)c2c1=O` (centres undefined), the GFP+ MAC1+ double positive was found to be 0.9% and the compound was called inactive.

For `CCOC(=O)[C@]12CCCC=C1N(CCC1=CCCCC1)C(=O)[C@H](CC(=O)N1CCSCC1)C2`, the GFP+ MAC1+ double positive turned out to be 4.4% and the compound was called inactive.

In the case of `CNc1nc2c(C)cccn2c(=O)c1C=Nc1ccc(OC)cc1`, the GFP+ MAC1+ double positive came out at 0.6% and the outcome was inactive.

In the case of `Cn1c(Nc2ccc(F)cc2)nc2cc(-c3ccsc3)sc2c1=O`, the GFP+ MAC1+ double positive was 0.7% and the call was inactive.

Consider `CC1CCCN(C(=O)c2cc(-c3ccco3)nc3ccccc23)C1` (centres undefined), for which the GFP+ MAC1+ double positive stood at 0.2% and the call was inactive.

On to `COc1ccccc1CN1CCCC(N2CCN(c3ccc(F)cc3)CC2)C1` (centres undefined), for which the GFP+ MAC1+ double positive turned out to be 0.5% and the result was inactive.

Turning to `O=C(NCCS(=O)(=O)N1CCN(c2ccccc2F)CC1)c1ccc(Br)o1`, the GFP+ MAC1+ double positive came out at 2.9% and the outcome was inactive.

On to `Cc1ccc(COc2ccc(C(=O)NN)cc2)cc1`, for which the GFP+ MAC1+ double positive worked out at 4.6% and the normalized GFP-positive differentiation is 335% (active).

Regarding `Cc1cc(C)c(S(=O)(=O)NN=C2c3ccccc3[C@H]3Cc4csc[n+]4[C@@H]23)c(C)c1`, the GFP+ MAC1+ double positive stood at 1.3% and the result was inactive.

`COC(=O)Cc1c(-c2[nH]c3ccccc3c2CC(=O)OC)[nH]c2ccccc12`: the GFP+ MAC1+ double positive amounted to 17.1% and the normalized GFP-positive differentiation is 207% (active).

Regarding `CCCOC(=O)Cc1c(O)c2ccccc2[nH]c1=O`, the GFP+ MAC1+ double positive was 0.6% and the compound was called inactive.

As to `COC(=O)C[C@H]1C=C[C@H](NC(=O)c2ccc(F)cc2)[C@@H](CO)O1`, the GFP+ MAC1+ double positive was 3.2% and the compound was called inactive.

`CN1CCN(c2ccc3c(c2)OC[C@H](Cc2ccccc2)NS3(=O)=O)CC1`: the GFP+ MAC1+ double positive is 1% and the outcome was inactive.

In the case of `CCC(C(=O)NC(C)(C)C)n1c(-c2ccccc2)nc2ccccc21` (centres undefined), the GFP+ MAC1+ double positive came out at 2% and the call was inactive.

Regarding `Cc1cc(C)cc(NC(=O)CCN2C(=O)c3ccccc3C2=O)c1`, the GFP+ MAC1+ double positive turned out to be 0.5% and the compound was classed as inactive.

Take `O=C(/C=C/c1ccccc1[N+](=O)[O-])OCC(=O)N1CCCC1`: the GFP+ MAC1+ double positive was found to be 0.4% and the compound was classed as inactive.

On to `CC(C)N1C(=O)c2ccccc2NC(=O)C1C(=O)NCc1cccs1` (centres undefined), for which the GFP+ MAC1+ double positive was determined as 2.7% and the call was inactive.

For `c1nc(COc2nsnc2N2CCOCC2)cs1`, the GFP+ MAC1+ double positive was found to be 7.1% and the normalized GFP-positive differentiation is 13.2% (active).

For `CCCNC(=O)C1(C)CCN(C(=O)c2cc(F)ccc2C)C1` (centres undefined), the GFP+ MAC1+ double positive came out at 1.2% and the call was inactive.

Regarding `CN(C(=O)c1cccc([N+](=O)[O-])c1)c1ccccc1C(=O)NCc1ccccc1`, the GFP+ MAC1+ double positive came out at 2.5% and the normalized GFP-positive differentiation was 45.3% (active).

Turning to `CC[n+]1cc(C)ccc1/C=C/c1ccc(N(C)C)cc1`, the GFP+ MAC1+ double positive is 14.3% and the normalized GFP-positive differentiation was 385% (active).

Turning to `OC(c1ccccc1)c1nc(-c2cnc3ccccc3c2)cs1` (centres undefined), the GFP+ MAC1+ double positive was found to be 0.6% and the call was inactive.

For the compound `COCCCn1cc(CN2CC(N(C)C)CS2(=O)=O)nn1` (centres undefined), the GFP+ MAC1+ double positive stood at 0.8% and the outcome was inactive.

`CC(=O)c1c(C)[nH]c(C(=O)NCCCN2CCCC2)c1C`: the GFP+ MAC1+ double positive was 0.6% and the call was inactive.

As to `O=C(NCc1ccccc1)C(c1ccc(F)cc1)N1CCN(C(=O)C2CCCO2)CC1` (centres undefined), the GFP+ MAC1+ double positive worked out at 0.2% and the call was inactive.
